Source: PubChem (National Center for Advancing Translational Sciences (NCATS))
TDP1 block = TDP1 (human) enzyme inhibition; Q9NUW8; recombinant TDP1, AlphaScreen DNA substrate cleavage; Potency, µM (doses to about 130 µM), inactives show top-dose activity change, negative = inhibition, hits mostly inhibitors; 350,000 tested, 0.28% active; note: potency is the fitted concentration of half-maximal effect; % is set by controls: 0 for no effect and ±100 for the full control effect; nearly all actives have a fitted effect of over 40% in size
Target sequence (Q9NUW8 whole entry, looked up): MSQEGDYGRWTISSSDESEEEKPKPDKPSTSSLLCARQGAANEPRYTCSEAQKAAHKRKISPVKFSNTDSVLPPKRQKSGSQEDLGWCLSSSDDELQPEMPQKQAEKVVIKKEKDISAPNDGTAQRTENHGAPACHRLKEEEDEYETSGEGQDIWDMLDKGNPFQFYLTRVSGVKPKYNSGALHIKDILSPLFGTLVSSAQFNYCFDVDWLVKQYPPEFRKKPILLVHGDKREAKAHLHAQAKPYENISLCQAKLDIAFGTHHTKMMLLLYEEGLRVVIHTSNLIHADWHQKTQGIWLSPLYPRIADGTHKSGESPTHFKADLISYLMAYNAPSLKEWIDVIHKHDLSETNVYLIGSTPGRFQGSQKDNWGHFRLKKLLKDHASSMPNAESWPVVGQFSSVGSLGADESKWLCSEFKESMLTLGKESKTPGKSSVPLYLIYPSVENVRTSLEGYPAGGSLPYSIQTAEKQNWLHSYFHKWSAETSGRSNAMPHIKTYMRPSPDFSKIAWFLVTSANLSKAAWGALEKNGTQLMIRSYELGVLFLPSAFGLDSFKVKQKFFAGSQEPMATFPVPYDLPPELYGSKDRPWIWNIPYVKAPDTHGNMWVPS
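Here, a 5' biotin and 3' phosphotyrosine-FITC DNA oligonucleotide reports Tdp1 activity: intact substrate bridges AlphaScreen beads, while cleavage leaves a 3' phosphate and drops signal. All incubations at room temperature.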
TGFb SMAD3 inh = blocks TGF-b signaling | HepG2 CAGA-GFP TGF-b/SMAD3 reporter, GFP fluorescence, 18 h; TGF-beta stimulated, 500 pg/mL final | Potency, µM (doses to about 46.1 µM), inactives show top-dose activity, negative = inhibition, usual class: inhibitors | 410,000 tested, 1.2% active | AID 588855; note: potency is the fitted concentration of half-maximal effect; % is set by controls: 0 for no effect and ±100 for the full control effect; nearly all actives have a fitted effect of over 65% in size
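HEPG2 CAGA-GFP, 1000 cells/well; 2 h settle, 37 C; cpd via pin tool; TGF-b 500 pg/mL final; 18 h, 37 C; GFP imaging ex488/em500-530; %Activity normalised to -TGF-b and +DMSO controls; CRC fit, curve class.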
IL-1B inflam inh = blocks inflammasome-driven IL-1 beta release; THP-1 LPS/ATP IL-1B secretion, AlphaLISA, 16 h; hits give low values; activity change, % at 57.5 µM; 360,000 tested, 4.7% active; in the data active = activity change below about -50%; inconclusive = mostly about -30% to -49%; note: % is set by controls: 0 for no effect and ±100 for the full control effect
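Secreted IL-1B measured by AlphaLISA bead assay after 16 h compound exposure of THP-1 cells; compounds (final up to 57.5 uM) added 1 h before LPS (250 ng/mL) and ATP (1.25 mM) stimulation; lower signal means less secretion.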
TDP1 cell CPT = DT40-hTDP1 cell growth loss with CPT; Potency, µM (titrated, usually from 46.2 µM), inactives show top-dose activity change, negative = growth inhibition, actives largely listed as inhibitors; chicken DT40 Tdp1-/-;hTDP1 cells + 20 nM CPT, ATP luminescence, 48 h; 420,000 tested, 12% active; AID 686979; note: potency is the fitted concentration of half-maximal effect; % is set by controls: 0 for no effect and ±100 for the full control effect; nearly all actives have a fitted effect of over 55% in size
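Cell growth measured by CellTiter-Glo luminescence after a minimum 48 h, 37 C compound exposure with 20 nM CPT in Tdp1-knockout DT40 cells stably expressing hTDP1, seeded 400/well; qHTS titration format.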
HepG2 viability = HepG2 cytotoxicity, counter-screen for TGF-b inhibitors; HepG2 CAGA-GFP viability, ATP luminescence, 18 h; Potency, µM (top dose mostly 46.1 µM), for inactives: at the highest dose activity change, negative = cytotoxicity, hits mostly cytotoxic; 410,000 tested, 0.76% active; note: potency is the fitted concentration of half-maximal effect
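HepG2 CAGA-GFP cells (1000/well, DMEM with 1% FBS) received compound, then TGF-beta at 500 pg/mL final, and were incubated 18 hours at 37 degrees C. Viability was read by CellTiter-Glo luminescence. Media-only wells were set as complete cell-killing and DMSO as no toxicity.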
TDP1 cell noCPT = qHTS for Inhibitors of human tyrosyl-DNA phosphodiesterase 1 (TDP1): qHTS in cells in absence of CPT; DT40 Tdp1-/- hTDP1 cells, no CPT, ATP luminescence, 48 h; Potency, µM (doses to about 46.2 µM), inactives show at the top dose activity change, negative = growth inhibition, usual class: inhibitors; 420,000 tested, 15% active; note: potency is the fitted concentration of half-maximal effect; % is set by controls: 0 for no effect and ±100 for the full control effect; nearly all actives have a fitted effect of over 55% in size
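A cellular qHTS used chicken DT40 cells lacking endogenous Tdp1 but carrying stably transfected human TDP1. Compounds were applied without camptothecin, and cell growth kinetics were judged by ATP-dependent luminescence after ≥48 hr.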
The depositor's hits bear a star; [ ] = remark or other dose. Most compounds without a hit are left out; they make up all but 18% or so of the library. Unless noted, calls come from the whole dose curve; as a rule, active = well fitted curve in the direction sought with a large enough effect; inconclusive = small, poorly fitted or top-dose-only effect, or another doubt; inactive = no such curve, though single readings can be large; an effect the other way counts as inactive or inconclusive.

What do the screens show for `C[C@@H](CCc1ccc(O)cc1)NCCc1ccc(O)c(O)c1`?
TDP1 block: 2%; TDP1 cell CPT: 6µM*; TDP1 cell noCPT: 11µM*

Results for CN(CC1CCOCC1)C(=O)CC1C(=O)NCCN1Cc1cccc(C(F)(F)F)c1 (stereo not given) ?
TGFb SMAD3 inh: 10%; IL-1B inflam inh: 9; TDP1 cell CPT: -2%; HepG2 viability: -1%; TDP1 cell noCPT: 17%

What do the screens show for `COc1ccc(-n2cc(-c3ccccc3)c3c(N4CC(C)OC(C)C4)ncnc32)cc1` (stereo not given)?
TDP1 block: 6%; TGFb SMAD3 inh: inconclusive; IL-1B inflam inh: -10; TDP1 cell CPT: inconclusive; HepG2 viability: 0%; TDP1 cell noCPT: 12µM*

Results for CCOc1ccccc1C(=O)N[C@H](C(=O)Nc1nc2c(s1)CCCC2)C(C)C ?
TDP1 block: 5%; TGFb SMAD3 inh: inconclusive; IL-1B inflam inh: inconclusive; TDP1 cell CPT: 16µM*; HepG2 viability: -4%; TDP1 cell noCPT: 18µM*

Results for O=C(Nc1ccc(S(=O)(=O)NC2=NCCCCC2)cc1)c1cc(F)c(F)cc1Cl ?
TDP1 block: 0%; TGFb SMAD3 inh: -6%; IL-1B inflam inh: 1; TDP1 cell CPT: -29%; HepG2 viability: -3%; TDP1 cell noCPT: inconclusive

How did Cc1ccc(NC(=O)c2cc3ccccc3o2)cc1Cl do in these assays?
TDP1 block: -7%; TGFb SMAD3 inh: 1%; IL-1B inflam inh: -52*; TDP1 cell CPT: inconclusive; HepG2 viability: -15%; TDP1 cell noCPT: inconclusive

Results for Cc1ccc(CNC(=O)c2cc(S(=O)(=O)N3CCCC3)cn2C)cc1 ?
TGFb SMAD3 inh: 3%; IL-1B inflam inh: 2; TDP1 cell CPT: -20%; HepG2 viability: -4%; TDP1 cell noCPT: -6%

Results for CC(=O)NCCNC(=O)c1cccc(NS(=O)(=O)c2ccc3c(c2)OCCO3)c1 ?
TDP1 block: -4%; TGFb SMAD3 inh: -1%; IL-1B inflam inh: 34; TDP1 cell CPT: 18%; HepG2 viability: 4%; TDP1 cell noCPT: -4%

How did O=C(Cn1sc2ccccc2c1=O)Nc1ccc(F)cc1 do in these assays?
TGFb SMAD3 inh: 18µM*; IL-1B inflam inh: -104*; TDP1 cell CPT: 2.9µM*; HepG2 viability: 22µM*; TDP1 cell noCPT: 2.1µM*

Results for Cc1ncc2c(c1CNC(=O)c1cncs1)CCN(C(=O)c1cc(F)c(F)cc1F)C2 ?
TDP1 cell CPT: 3%[9.04 µM]; TDP1 cell noCPT: -22%

What do the screens show for `Cc1cc(OCC(=O)N(C)C2CCCCC2)cc(C)c1Cl`?
TDP1 block: 3%; TGFb SMAD3 inh: -17%; IL-1B inflam inh: 0; TDP1 cell CPT: inconclusive; HepG2 viability: -6%; TDP1 cell noCPT: 21µM*

What do the screens show for `CCN1C(=O)C(NC(C)=O)c2cc(OC)ccc21` (stereo not given)?
TDP1 block: -1%; TGFb SMAD3 inh: -4%; IL-1B inflam inh: 8; TDP1 cell CPT: 12%; HepG2 viability: -6%; TDP1 cell noCPT: 3%

How did COc1cc(NC(=O)Cn2cnc3sc(C)c(S(=O)(=O)N4CCC(C)CC4)c3c2=O)cc(OC)c1OC do in these assays?
TDP1 block: 6%; TGFb SMAD3 inh: 4%; TDP1 cell CPT: -15%; HepG2 viability: 0%; TDP1 cell noCPT: 0%

Results for COc1ccc(NS(=O)(=O)c2ccc(C)c(C(=O)N3CC(C)OC(C)C3)c2)cc1 (stereo not given) ?
TDP1 block: -10%[0.505 µM]; TGFb SMAD3 inh: -12%; IL-1B inflam inh: -6; TDP1 cell CPT: inconclusive; HepG2 viability: -13%; TDP1 cell noCPT: -28%

How did Cc1ccc(C)c(S(=O)(=O)N2CCN(C(=O)[C@H](Cc3ccccc3)NC(=O)c3ccco3)CC2)c1 do in these assays?
TDP1 block: 3%; TGFb SMAD3 inh: 5%; IL-1B inflam inh: 27; TDP1 cell CPT: 23µM*; HepG2 viability: -3%; TDP1 cell noCPT: 16µM*

What do the screens show for `COc1ccc(S[C@@H](CCN2CC[C@H](C)CCC2=O)c2ccccc2)cc1`?
TDP1 block: -8%; TGFb SMAD3 inh: 16µM*; IL-1B inflam inh: inconclusive; TDP1 cell CPT: 10µM*; HepG2 viability: 4%; TDP1 cell noCPT: 15µM*

How did Cc1ccc(C(=O)Nc2ccc(Oc3ccc(C(=O)O)c(C(=O)O)c3)cc2)cc1C do in these assays?
TDP1 block: inconclusive; TGFb SMAD3 inh: 2%; IL-1B inflam inh: 12; TDP1 cell CPT: 23µM*; HepG2 viability: 4%; TDP1 cell noCPT: 1%

What do the screens show for `CCOC(=O)N1CCN(c2ncnc3c2cnn3-c2ccc(Cl)cc2)CC1`?
TDP1 block: -3%

What do the screens show for `CCSc1nnc(CNC(=O)c2ccccc2F)n1-c1ccccc1OC`?
TDP1 block: -1%; TGFb SMAD3 inh: 0%; IL-1B inflam inh: 5; TDP1 cell CPT: 13%; HepG2 viability: -1%; TDP1 cell noCPT: 1%

Results for C[C@H](NC(=O)c1nc[nH]c1C(=O)NCC(=O)OCc1ccccc1)c1ccccc1 ?
TGFb SMAD3 inh: -6%; IL-1B inflam inh: 3; TDP1 cell CPT: inconclusive; HepG2 viability: 0%; TDP1 cell noCPT: 18µM*

How did ON=C1c2ccccc2-c2ccc(Br)cc21 do in these assays?
TGFb SMAD3 inh: -20%; IL-1B inflam inh: 0; TDP1 cell CPT: 29µM*; HepG2 viability: -11%; TDP1 cell noCPT: 23µM*

How did COc1ccc(CNC(=O)Cc2c(C)c3c(cc(C)c4c(C)c(C)oc43)oc2=O)cc1 do in these assays?
TDP1 block: 5%; TGFb SMAD3 inh: 0%; TDP1 cell CPT: -5%; HepG2 viability: -13%; TDP1 cell noCPT: -15%

Results for CCn1c2ccccc2c2cc(NC(=O)c3cc(C)on3)ccc21 ?
TDP1 block: 4%; TGFb SMAD3 inh: -16%; IL-1B inflam inh: inconclusive; TDP1 cell CPT: inconclusive; HepG2 viability: 5%; TDP1 cell noCPT: 18µM*

Results for CCOC(=O)CNC(=O)Nc1cc(C(=O)NCc2ccccc2OC)ccc1N1CCCC1 ?
TDP1 block: 4%; TGFb SMAD3 inh: -5%; TDP1 cell CPT: -10%; HepG2 viability: 0%; TDP1 cell noCPT: -25%
